Assay results as given in the supplement of paper PMC10849652.
Targets with a hit are over-represented here; the source holds about 7,900 in all. About 0.6% of all pairs of compound and target were hits.

Assays:
Experiment in all cases: log2 fold change, soluble protein after heating vs DMSO (PISA); higher = thermal stabilisation; K562 cells, 10 uM, 30 min; active = over 0.2 and 3.5 SD of the protein, either way, in both replicates (recomputed)
[1] = compound: COC1=CC=C(C=C1)CN2C=CC3=C2C=C(C=C3)C(=O)NO
Procedure, shortened: (§1)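 Soluble protein was quantified by TMTpro 16plex LC-MS/MS after channel sums were equalised. It was obtained as the supernatant after 21,000xg for 90 min from pooled aliquots of K562 cells (2×10^6 cells/mL, 10 μM compound, 30 min) heated for 3 min across 48°C-58°C and extracted in PBS with 0.5% NP-40 at 4°C. Thermal stability values are relative to control samples and come from duplicates. They are given as log2 fold changes.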

filanesib = compound: CON(C)C(=O)N1N=C(c2cc(F)ccc2F)S[C@@]1(CCCN)c1ccccc1 [filanesib]
Procedure, shortened: as §1

zotarolimus = compound: CO[C@H]1C[C@@H]2CC[C@@H](C)[C@@](O)(O2)C(=O)C(=O)N2CCCC[C@H]2C(=O)O[C@H]([C@H](C)C[C@@H]2CC[C@H](n3cnnn3)[C@H](OC)C2)CC(=O)[C@H](C)/C=C(\C)[C@@H](O)[C@@H](OC)C(=O)[C@H](C)C[C@H](C)/C=C/C=C/C=C/1C [zotarolimus]
Procedure, shortened: as §1

idasanutlin = compound: COc1cc(C(=O)O)ccc1NC(=O)[C@@H]1N[C@@H](CC(C)(C)C)[C@](C#N)(c2ccc(Cl)cc2F)[C@H]1c1cccc(Cl)c1F [idasanutlin]
Procedure, shortened: as §1

alisertib = compound: COc1cc(Nc2ncc3c(n2)-c2ccc(Cl)cc2C(c2c(F)cccc2OC)=NC3)ccc1C(=O)O [alisertib]
Procedure, shortened: as §1

[2] = compound: COc1cc2nc(-c3cc(F)ccc3O)nc(N[C@@H]3CNC[C@H]3C(C)(C)O)c2cc1OC
Procedure, shortened: as §1

gefitinib = compound: COc1cc2ncnc(Nc3ccc(F)c(Cl)c3)c2cc1OCCCN1CCOCC1 [gefitinib]
Procedure, shortened: as §1

[3] = compound: COc1cccc2cc(-c3nc([C@H]4CC[C@H](C(=O)O)CC4)n4ncnc(N)c34)[nH]c12
Procedure, shortened: as §1

lapatinib = compound: CS(=O)(=O)CCNCc1ccc(-c2ccc3ncnc(Nc4ccc(OCc5cccc(F)c5)c(Cl)c4)c3c2)o1 [lapatinib]
Procedure, shortened: as §1

pictilisib = compound: CS(=O)(=O)N1CCN(Cc2cc3nc(-c4cccc5[nH]ncc45)nc(N4CCOCC4)c3s2)CC1 [pictilisib]
Procedure, shortened: as §1

[4] = compound: CS(=O)(=O)c1ccc(-c2cnc(N)c(C(=O)Nc3ccccc3)n2)cc1
Procedure, shortened: as §1

crizotinib = compound: C[C@@H](Oc1cc(-c2cnn(C3CCNCC3)c2)cnc1N)c1c(Cl)ccc(F)c1Cl [crizotinib]
Procedure, shortened: as §1

[5] = compound: C[C@@H]1COCCN1C2=NC(=NC(=C2)C3(CC3)S(=O)(=O)C)C4=C5C=CNC5=CC=C4
Procedure, shortened: as §1

[6] = compound: C[C@H](C1=CC=C(C=C1)C(=O)NC2=C3C=CNC3=NC=C2)N
Procedure, shortened: as §1

duvelisib = compound: C[C@H](Nc1ncnc2nc[nH]c12)c1cc2cccc(Cl)c2c(=O)n1-c1ccccc1 [duvelisib]
Procedure, shortened: as §1

gandotinib = compound: Cc1cc(Nc2cc(CN3CCOCC3)c3nc(C)c(Cc4ccc(Cl)cc4F)n3n2)n[nH]1 [gandotinib]
Procedure, shortened: as §1

tozasertib = compound: Cc1cc(Nc2cc(N3CCN(C)CC3)nc(Sc3ccc(NC(=O)C4CC4)cc3)n2)n[nH]1 [tozasertib]
Procedure, shortened: as §1

[7] = compound: Cc1cc(SCc2sc(-c3ccc(C(F)(F)F)cc3)nc2C)ccc1OCC(=O)O
Procedure, shortened: as §1

doramapimod = compound: Cc1ccc(-n2nc(C(C)(C)C)cc2NC(=O)Nc2ccc(OCCN3CCOCC3)c3ccccc23)cc1 [doramapimod]
Procedure, shortened: as §1

ispinesib = compound: Cc1ccc(C(=O)N(CCCN)[C@@H](c2nc3cc(Cl)ccc3c(=O)n2Cc2ccccc2)C(C)C)cc1 [ispinesib]
Procedure, shortened: as §1

Measured: log2 fold change

HMG20A (UniProt Q9NP66)
inactive: [1] -0.045 | filanesib 0.05 | zotarolimus 0.078 | idasanutlin -0.21 | alisertib -0.016 | [2] 0.147 | gefitinib 0.065 | [3] -0.021 | lapatinib -0.088 | pictilisib 0.145 | [4] -0.042 | crizotinib 0.07 | [5] -0.018 | [6] -0.199 | duvelisib 0 | gandotinib 0.104 | tozasertib -0.035 | [7] -0.087 | doramapimod 0.071 | ispinesib 0.352

GYG1 (UniProt P46976)
active: pictilisib 0.376
inactive: [1] 0.08 | filanesib 0.124 | zotarolimus 0.036 | idasanutlin 0.15 | alisertib -0.133 | [2] -0.163 | gefitinib -0.028 | [3] -0.195 | lapatinib 0.051 | [4] -0.223 | crizotinib -0.037 | [5] -0.15 | [6] 0.018 | duvelisib -0.057 | gandotinib -0.12 | tozasertib 0.072 | [7] 0.09 | doramapimod 0.072 | ispinesib -0.12

FANCD2 isoform 1 (UniProt Q9BXW9)
Chain of UniProt Q9BXW9 (Q9BXW9 whole entry, looked up): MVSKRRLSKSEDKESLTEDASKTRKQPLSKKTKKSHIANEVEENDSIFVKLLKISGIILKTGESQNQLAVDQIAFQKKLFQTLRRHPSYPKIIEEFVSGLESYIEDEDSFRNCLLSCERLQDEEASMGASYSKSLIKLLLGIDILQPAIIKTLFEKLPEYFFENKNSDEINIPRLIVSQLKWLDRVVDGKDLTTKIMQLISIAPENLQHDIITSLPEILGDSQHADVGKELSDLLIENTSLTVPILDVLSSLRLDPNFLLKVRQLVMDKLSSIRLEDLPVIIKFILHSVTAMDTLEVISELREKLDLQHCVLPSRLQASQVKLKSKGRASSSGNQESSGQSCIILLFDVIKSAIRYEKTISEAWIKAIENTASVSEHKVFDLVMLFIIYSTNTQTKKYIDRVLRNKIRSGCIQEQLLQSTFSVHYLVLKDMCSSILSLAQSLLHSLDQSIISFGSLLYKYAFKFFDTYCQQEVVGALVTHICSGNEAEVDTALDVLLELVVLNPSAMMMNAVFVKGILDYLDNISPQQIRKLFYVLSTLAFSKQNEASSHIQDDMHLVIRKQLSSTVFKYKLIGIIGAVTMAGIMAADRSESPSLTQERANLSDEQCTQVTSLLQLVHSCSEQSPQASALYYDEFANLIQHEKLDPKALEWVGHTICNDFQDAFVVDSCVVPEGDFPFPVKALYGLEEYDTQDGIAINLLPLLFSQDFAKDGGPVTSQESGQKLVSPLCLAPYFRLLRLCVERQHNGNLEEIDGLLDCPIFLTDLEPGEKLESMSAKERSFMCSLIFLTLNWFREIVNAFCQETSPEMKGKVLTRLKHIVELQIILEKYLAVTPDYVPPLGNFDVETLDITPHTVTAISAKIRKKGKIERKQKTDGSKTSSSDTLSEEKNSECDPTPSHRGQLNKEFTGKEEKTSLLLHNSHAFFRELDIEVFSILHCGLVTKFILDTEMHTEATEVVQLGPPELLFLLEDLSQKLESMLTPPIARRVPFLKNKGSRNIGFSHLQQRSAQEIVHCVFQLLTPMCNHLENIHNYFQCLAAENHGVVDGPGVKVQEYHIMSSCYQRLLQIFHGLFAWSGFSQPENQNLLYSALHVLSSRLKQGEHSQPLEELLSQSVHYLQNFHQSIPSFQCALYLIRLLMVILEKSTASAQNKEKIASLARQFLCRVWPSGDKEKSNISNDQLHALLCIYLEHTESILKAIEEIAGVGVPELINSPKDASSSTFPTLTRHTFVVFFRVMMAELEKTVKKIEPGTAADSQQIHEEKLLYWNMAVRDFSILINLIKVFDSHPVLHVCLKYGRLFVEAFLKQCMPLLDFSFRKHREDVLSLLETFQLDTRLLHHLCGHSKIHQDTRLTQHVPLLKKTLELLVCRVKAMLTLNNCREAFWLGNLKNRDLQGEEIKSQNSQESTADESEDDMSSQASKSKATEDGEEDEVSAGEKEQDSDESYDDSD
inactive: [1] 0.054 | filanesib -0.078 | zotarolimus -0.007 | idasanutlin -0.062 | alisertib -0.037 | [2] 0.053 | gefitinib -0.033 | [3] 0.031 | lapatinib -0.025 | pictilisib 0.123 | [4] -0.056 | crizotinib -0.052 | [5] 0.127 | [6] -0.014 | duvelisib -0.014 | gandotinib -0.135 | tozasertib 0.003 | [7] 0.034 | doramapimod 0.004 | ispinesib -0.096

HK2 (UniProt P52789)
Chain of UniProt P52789 (P52789 whole entry, looked up): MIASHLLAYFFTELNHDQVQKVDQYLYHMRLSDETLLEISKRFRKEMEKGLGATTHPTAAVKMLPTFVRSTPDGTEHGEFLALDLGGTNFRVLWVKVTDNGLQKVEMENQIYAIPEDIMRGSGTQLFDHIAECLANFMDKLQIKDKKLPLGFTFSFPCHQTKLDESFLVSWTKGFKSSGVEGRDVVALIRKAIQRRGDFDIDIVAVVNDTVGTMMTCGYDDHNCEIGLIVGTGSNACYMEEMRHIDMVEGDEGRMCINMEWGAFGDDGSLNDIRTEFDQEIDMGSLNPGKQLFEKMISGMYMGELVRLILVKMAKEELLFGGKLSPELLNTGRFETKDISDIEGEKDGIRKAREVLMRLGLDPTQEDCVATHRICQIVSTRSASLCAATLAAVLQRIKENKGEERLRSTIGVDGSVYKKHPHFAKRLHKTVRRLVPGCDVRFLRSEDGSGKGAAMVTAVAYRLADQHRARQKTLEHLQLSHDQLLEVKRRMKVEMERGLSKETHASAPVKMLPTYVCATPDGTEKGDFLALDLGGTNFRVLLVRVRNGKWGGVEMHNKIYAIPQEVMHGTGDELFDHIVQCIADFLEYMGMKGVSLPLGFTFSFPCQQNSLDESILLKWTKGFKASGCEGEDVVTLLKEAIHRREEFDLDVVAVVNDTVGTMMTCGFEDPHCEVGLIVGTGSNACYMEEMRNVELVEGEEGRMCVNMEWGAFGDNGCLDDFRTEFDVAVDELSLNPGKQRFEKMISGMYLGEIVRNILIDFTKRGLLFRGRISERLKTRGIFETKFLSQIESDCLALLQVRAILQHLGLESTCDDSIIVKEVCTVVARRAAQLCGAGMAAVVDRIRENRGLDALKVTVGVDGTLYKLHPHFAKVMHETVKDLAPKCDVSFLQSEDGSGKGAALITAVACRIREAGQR
inactive: [1] 0.035 | filanesib 0.031 | zotarolimus 0.03 | idasanutlin -0.064 | alisertib -0.124 | [2] 0.097 | gefitinib -0.07 | [3] 0.005 | lapatinib -0.206 | [4] -0.156 | crizotinib 0.082 | [5] 0.03 | [6] -0.014 | duvelisib 0.014 | tozasertib -0.028 | [7] 0.013 | doramapimod -0.026 | ispinesib 0.161
active: pictilisib -0.353 | gandotinib -0.297

GATA1 (UniProt P15976)
inactive: [1] -0.023 | filanesib 0.001 | zotarolimus -0.05 | idasanutlin -0.034 | alisertib 0.02 | [2] 0.07 | gefitinib 0.014 | [3] -0.087 | lapatinib 0.008 | pictilisib -0.021 | [4] 0.03 | crizotinib 0.16 | [5] -0.032 | [6] 0.046 | duvelisib -0.061 | gandotinib 0.112 | tozasertib 0.031 | [7] -0.071 | doramapimod 0.017 | ispinesib -0.063

IDH3A (UniProt P50213)
Chain of UniProt P50213 (P50213 whole entry, looked up): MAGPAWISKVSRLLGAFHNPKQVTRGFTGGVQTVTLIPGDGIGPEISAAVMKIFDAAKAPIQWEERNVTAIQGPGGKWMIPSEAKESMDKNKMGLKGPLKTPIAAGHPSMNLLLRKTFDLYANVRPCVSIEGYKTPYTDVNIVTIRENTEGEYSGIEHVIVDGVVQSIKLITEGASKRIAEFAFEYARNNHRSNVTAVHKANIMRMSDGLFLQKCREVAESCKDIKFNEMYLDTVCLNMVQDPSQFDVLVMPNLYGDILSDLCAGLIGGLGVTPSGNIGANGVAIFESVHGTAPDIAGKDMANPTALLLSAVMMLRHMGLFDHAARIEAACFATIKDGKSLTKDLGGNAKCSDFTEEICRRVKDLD
inactive: [1] 0 | filanesib -0.067 | zotarolimus 0.007 | idasanutlin -0.074 | alisertib -0.063 | [2] -0.009 | gefitinib 0.039 | [3] 0.022 | lapatinib 0.017 | pictilisib -0.021 | [4] 0.023 | crizotinib 0.006 | [5] 0.07 | [6] -0.046 | duvelisib 0.063 | gandotinib -0.037 | tozasertib -0.029 | [7] 0.022 | doramapimod -0.024 | ispinesib 0.013

GNAI3 (UniProt P08754)
inactive: [1] -0.041 | filanesib -0.002 | zotarolimus -0.081 | idasanutlin -0.004 | alisertib -0.124 | [2] 0.066 | gefitinib 0.118 | [3] -0.013 | lapatinib 0.009 | pictilisib 0.059 | [4] 0.121 | crizotinib 0.103 | [5] -0.122 | [6] 0.003 | duvelisib 0.002 | gandotinib 0.039 | tozasertib -0.023 | [7] -0.014 | doramapimod 0.036 | ispinesib -0.008

GALNT11 (UniProt Q8NCW6)
Chain of UniProt Q8NCW6 (Q8NCW6 whole entry, looked up): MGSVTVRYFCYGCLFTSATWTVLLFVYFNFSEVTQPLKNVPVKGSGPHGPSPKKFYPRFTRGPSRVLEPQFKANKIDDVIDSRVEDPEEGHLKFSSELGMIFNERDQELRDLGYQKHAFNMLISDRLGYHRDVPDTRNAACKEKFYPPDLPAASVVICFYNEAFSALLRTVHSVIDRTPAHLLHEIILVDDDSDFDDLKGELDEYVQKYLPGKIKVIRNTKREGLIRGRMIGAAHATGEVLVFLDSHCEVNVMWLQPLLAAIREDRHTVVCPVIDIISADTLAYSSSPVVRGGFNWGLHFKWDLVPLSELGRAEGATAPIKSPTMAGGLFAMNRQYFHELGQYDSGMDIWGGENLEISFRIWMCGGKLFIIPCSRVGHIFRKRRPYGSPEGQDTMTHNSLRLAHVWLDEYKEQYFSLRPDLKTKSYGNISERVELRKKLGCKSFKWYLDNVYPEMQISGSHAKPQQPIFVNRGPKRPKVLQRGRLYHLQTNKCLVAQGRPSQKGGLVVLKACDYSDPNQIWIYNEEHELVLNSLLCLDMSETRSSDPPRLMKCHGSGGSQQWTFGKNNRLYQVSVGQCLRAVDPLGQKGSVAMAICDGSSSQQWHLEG
inactive: [1] -0.012 | filanesib -0.028 | zotarolimus -0.019 | idasanutlin -0.042 | alisertib 0 | [2] 0.052 | gefitinib 0.013 | [3] 0.062 | lapatinib -0.011 | pictilisib 0.026 | [4] 0.039 | crizotinib 0.04 | [5] 0.112 | [6] 0.018 | duvelisib 0.039 | gandotinib 0.045 | tozasertib 0.027 | [7] -0.061 | doramapimod 0.045 | ispinesib -0.163

HDAC6 (UniProt Q9UBN7)
active: [1] 0.676
inactive: filanesib 0.006 | zotarolimus 0.008 | idasanutlin -0.055 | alisertib -0.097 | [2] 0.028 | gefitinib 0.043 | [3] -0.027 | lapatinib 0.016 | pictilisib 0.062 | [4] -0.019 | crizotinib -0.057 | [5] -0.007 | [6] 0.066 | duvelisib 0.045 | gandotinib 0.079 | tozasertib -0.091 | [7] 0.062 | doramapimod 0.015 | ispinesib -0.027

HNRNPF (UniProt P52597)
Chain of UniProt P52597 (P52597 whole entry, looked up): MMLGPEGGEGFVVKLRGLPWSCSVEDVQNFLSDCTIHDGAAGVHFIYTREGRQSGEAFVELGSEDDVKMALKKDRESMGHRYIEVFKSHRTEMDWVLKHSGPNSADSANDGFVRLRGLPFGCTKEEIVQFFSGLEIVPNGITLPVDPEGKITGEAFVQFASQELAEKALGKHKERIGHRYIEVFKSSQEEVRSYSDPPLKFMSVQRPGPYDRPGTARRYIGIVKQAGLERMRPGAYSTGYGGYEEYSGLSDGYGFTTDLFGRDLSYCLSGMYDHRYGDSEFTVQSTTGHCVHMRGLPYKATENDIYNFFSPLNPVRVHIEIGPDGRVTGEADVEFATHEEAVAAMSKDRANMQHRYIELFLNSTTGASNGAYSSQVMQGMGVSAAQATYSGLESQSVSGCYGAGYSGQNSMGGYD
inactive: [1] 0.059 | filanesib -0.03 | zotarolimus 0.046 | idasanutlin 0.073 | alisertib 0.03 | [2] -0.036 | gefitinib -0.034 | [3] -0.026 | lapatinib 0.008 | pictilisib -0.088 | [4] -0.016 | crizotinib -0.152 | [5] 0.047 | [6] -0.004 | duvelisib -0.061 | gandotinib -0.07 | tozasertib 0.071 | [7] 0.119 | doramapimod -0.03 | ispinesib -0.092

FKBP3 (UniProt Q00688)
Chain of UniProt Q00688 (Q00688 whole entry, looked up): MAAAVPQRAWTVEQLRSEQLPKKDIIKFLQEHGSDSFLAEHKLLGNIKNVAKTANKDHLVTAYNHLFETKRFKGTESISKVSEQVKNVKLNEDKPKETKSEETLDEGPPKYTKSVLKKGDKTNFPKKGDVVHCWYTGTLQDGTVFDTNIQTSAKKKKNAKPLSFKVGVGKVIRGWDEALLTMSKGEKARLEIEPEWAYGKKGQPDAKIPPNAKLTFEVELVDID
inactive: [1] 0.219 | filanesib -0.04 | idasanutlin -0.015 | alisertib -0.052 | [2] 0.047 | gefitinib -0.023 | [3] 0 | lapatinib -0.029 | pictilisib 0.004 | [4] -0.02 | crizotinib 0.017 | [5] 0.074 | [6] -0.076 | duvelisib 0.016 | gandotinib -0.024 | tozasertib 0.004 | [7] -0.006 | doramapimod 0 | ispinesib 0.019
active: zotarolimus 0.354

GTF2H3 (UniProt Q13889)
Chain of UniProt Q13889 (Q13889 whole entry, looked up): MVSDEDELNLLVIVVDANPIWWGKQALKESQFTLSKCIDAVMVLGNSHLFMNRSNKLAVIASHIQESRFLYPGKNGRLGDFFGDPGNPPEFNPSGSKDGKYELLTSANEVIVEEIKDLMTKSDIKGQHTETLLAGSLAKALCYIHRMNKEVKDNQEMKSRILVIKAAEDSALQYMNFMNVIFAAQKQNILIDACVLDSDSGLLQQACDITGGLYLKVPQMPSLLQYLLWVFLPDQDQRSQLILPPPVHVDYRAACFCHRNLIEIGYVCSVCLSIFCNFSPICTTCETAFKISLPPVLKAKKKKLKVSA
inactive: [1] -0.031 | filanesib 0.062 | zotarolimus -0.04 | idasanutlin -0.077 | alisertib -0.155 | [2] 0.016 | gefitinib 0 | [3] 0.041 | lapatinib 0.056 | pictilisib -0.089 | [4] 0.061 | crizotinib 0.049 | [5] -0.012 | [6] -0.003 | duvelisib -0.047 | gandotinib -0.012 | tozasertib -0.031 | [7] -0.2 | doramapimod 0.021 | ispinesib 0.023

HMOX2 (UniProt P30519)
inactive: filanesib 0.085 | zotarolimus 0.027 | idasanutlin 0.148 | alisertib -0.03 | [2] 0.036 | gefitinib 0.006 | [3] -0.041 | lapatinib -0.045 | pictilisib -0.04 | [4] 0.07 | crizotinib -0.03 | [5] 0.022 | [6] 0.008 | duvelisib 0.011 | gandotinib 0.017 | tozasertib -0.007 | [7] 0.041 | doramapimod 0.062 | ispinesib -0.028
active: [1] 0.444

HIKESHI (UniProt Q53FT3)
Chain of UniProt Q53FT3 (Q53FT3 whole entry, looked up): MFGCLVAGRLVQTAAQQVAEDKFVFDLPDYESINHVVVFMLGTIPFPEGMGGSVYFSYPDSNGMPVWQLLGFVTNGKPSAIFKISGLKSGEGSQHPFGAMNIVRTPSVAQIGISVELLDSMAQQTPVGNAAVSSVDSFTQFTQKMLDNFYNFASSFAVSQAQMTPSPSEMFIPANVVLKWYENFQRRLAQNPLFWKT
inactive: [1] -0.051 | filanesib -0.063 | zotarolimus 0.026 | idasanutlin -0.05 | alisertib -0.076 | [2] 0.067 | gefitinib 0.011 | [3] 0.009 | lapatinib -0.021 | pictilisib -0.004 | [4] -0.007 | crizotinib 0.067 | [5] 0.182 | [6] -0.023 | duvelisib 0.101 | gandotinib -0.033 | tozasertib 0.023 | [7] -0.021 | doramapimod -0.013 | ispinesib 0.192

FUBP3 (UniProt Q96I24)
inactive: [1] 0.129 | filanesib 0.055 | zotarolimus -0.072 | idasanutlin 0.049 | alisertib 0.034 | [2] 0.165 | gefitinib -0.049 | [3] 0.009 | lapatinib 0.006 | pictilisib -0.062 | [4] -0.076 | crizotinib -0.046 | [5] -0.083 | [6] 0.065 | duvelisib -0.002 | gandotinib -0.106 | tozasertib -0.028 | [7] 0.013 | doramapimod -0.025 | ispinesib -0.049

FKBP4 (UniProt Q02790)
Chain of UniProt Q02790 (Q02790 whole entry, looked up): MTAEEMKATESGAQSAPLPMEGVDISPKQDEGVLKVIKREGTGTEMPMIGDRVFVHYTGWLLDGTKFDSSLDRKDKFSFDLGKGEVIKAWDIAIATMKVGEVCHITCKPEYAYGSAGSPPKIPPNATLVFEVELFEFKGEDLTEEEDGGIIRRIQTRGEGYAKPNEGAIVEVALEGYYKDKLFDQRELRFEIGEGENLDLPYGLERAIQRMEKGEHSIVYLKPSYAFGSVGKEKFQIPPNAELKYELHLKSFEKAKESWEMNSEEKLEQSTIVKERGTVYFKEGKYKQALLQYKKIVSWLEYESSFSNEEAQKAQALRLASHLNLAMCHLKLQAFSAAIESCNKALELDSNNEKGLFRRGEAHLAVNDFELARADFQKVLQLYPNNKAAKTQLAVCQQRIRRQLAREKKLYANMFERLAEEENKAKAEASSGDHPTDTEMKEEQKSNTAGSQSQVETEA
inactive: [1] 0.015 | filanesib -0.066 | zotarolimus 0.077 | idasanutlin -0.048 | alisertib -0.018 | [2] 0.031 | gefitinib 0.008 | [3] 0.009 | lapatinib -0.062 | pictilisib 0.027 | [4] 0.013 | crizotinib -0.008 | [5] 0.042 | [6] -0.068 | duvelisib 0.019 | gandotinib -0.105 | tozasertib -0.005 | [7] 0.077 | doramapimod -0.052 | ispinesib -0.017
